These results are taken from PubChem BioAssay (EPA / NIEHS).

Assay [1] has as its target Retinoic acid receptor RXR-alpha (Homo sapiens) (UniProt P19793). Briefly: OT_NURR1_NURR1RXRa_0480: Odyssey Thera (OT) 8-hour HEK293T Protein Complementation Assay for Nurr1/retinoid X receptor (RXR) (AID 2283385). The method in brief: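 Gain in fluorescent complementation signal over DMSO, measured 8 hours after chemical dosing of human kidney HEK293T cells, indicated enhanced Nurr1–RXRα association.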

In assay [2] the target is Peroxisome proliferator-activated receptor gamma (Homo sapiens) (UniProt P37231). Briefly: OT_PPARg_PPARgSRC1_0480: Odyssey Thera (OT) 8-hour Protein-Complementation Assay for Peroxisome Proliferator-activated Receptor Gamma / SRC-1 Co-activator (AID 2283387). The method in brief: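 Read-out: 488 nm N/C fluorescence ratio from complemented Venus YFP fragments, ≥350 cells per image, gain-of-signal fitted against DMSO baseline. Fusions of PPARg/SRC-1 with IFP1/IFP2 expressed transiently in HEK293T; compounds applied 8 h.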

For assay [3] the target is unchanged. Briefly: OT_PPARg_PPARgSRC1_1440: Odyssey Thera (OT) 24-hour Protein-Complementation Assay for Peroxisome Proliferator-activated Receptor Gamma/ SRC-1 Co-activator (AID 2283388). The method in brief: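 HEK293T transiently transfected with PPARg/SRC-1 split-Venus YFP fusions 48 h before dosing, then treated 24 h at 37C. Fixed cells imaged; nuclear/cytoplasmic 488 nm fluorescence ratio, gain of signal versus DMSO.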

Read-out in assay [4]: Tumor necrosis factor receptor superfamily member 6 (Homo sapiens) (UniProt P25445)
Briefly: LTEA_HepaRG_FAS: Life Technologies and Expression Analysis (LTEA) Assay for Fas cell surface death receptor (FAS) using HepaRG (AID 2283447; active means hit-call score of the fitted dose curve at least 0.9, where 1 is the maximum; inactive means score below 0.9). The following applies: mRNA level, 48 h; actives raise or lower the signal. The method in brief:
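FAS transcript level was measured by TaqMan qRT-PCR against three housekeeping genes after 48 h chemical exposure. Cells were HepaRG, 0.5% DMSO vehicle, with a top concentration of 100 uM and half-log dilutions over eight points, in duplicate.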

Read-out in assay [5]: Fatty acid synthase (Homo sapiens) (UniProt P49327)
Briefly: LTEA_HepaRG_FASN: Life Technologies and Expression Analysis (LTEA) Assay for Fatty Acid Synthase (FASN) using HepaRG (AID 2283448; active means hit-call score of the fitted dose curve at least 0.9, where 1 is the maximum; inactive means score below 0.9;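 on AC50: differentiated human HepaRG liver cells in serum-free induction medium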). The following applies: mRNA level, 48 h; actives raise or lower the signal. The method in brief: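 In human HepaRG cultures, 48 h chemical exposure (up to 100 uM, 0.5% DMSO) preceded TaqMan qRT-PCR of FASN.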

Read-out in assay [6]: Cyclin D2 (CCND2), CCND2 (gene 894)
In words: LTEA_HepaRG_CCND2: Life Technologies and Expression Analysis (LTEA) Assay for Cyclin D2 (CCND2) using HepaRG (AID 2283449; active means hit-call score of the fitted dose curve at least 0.9, where 1 is the maximum; inactive means score below 0.9). The following applies: mRNA level, 48 h; actives raise or lower the signal. The method in brief: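 CCND2 transcript levels, quantified by qRT-PCR and normalised to three housekeeping genes, were fitted bidirectionally against 0.5% DMSO. HepaRG cultures were dosed 48 h in duplicate with an 8-point half-log series up to 100 uM.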

The target of assay [7] is Retinoic acid receptor RXR-alpha (Homo sapiens) (UniProt P19793). Briefly: OT_NURR1_NURR1RXRa_1440: Odyssey Thera (OT) 24-hour HEK293T Protein Complementation Assay for Nurr1/retinoid X receptor (RXR) (AID 2283386). The essentials:
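Cell-based binding reporter: HEK293T cells, 24 h exposure, fluorescence-detected fragment complementation, DMSO as baseline.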

A short description of assay [8]: CEETOX_H295R_11DCORT: CeeTox H295R High-throughput Steroidogenesis Assay for 11-Deoxycortisol (11DCORT) (AID 2283432; active means hit-call score of the fitted dose curve at least 0.9, where 1 is the maximum; inactive means score below 0.9;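 on AC50: 11-deoxycortisol secreted into the medium measured by LC-MS/MS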). The conditions noted are these: actives raise or lower the signal. The essentials: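 H295R cells; 10 uM forskolin prestim 48 h; compound in 0.1% DMSO 48 h; media extracted with MTBE; 11-deoxycortisol by LC-MS/MS, 7-point standard curve; gain/loss vs DMSO baseline; viability by MTT in same wells.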

The nature of assay [9]: CEETOX_H295R_OHPREG: CeeTox H295R High-throughput Steroidogenesis Assay for OH-Pregnenolone (OHPREG) (AID 2283434; active means hit-call score of the fitted dose curve at least 0.9, where 1 is the maximum; inactive means score below 0.9). The following applies: actives raise or lower the signal. The essentials:
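Secreted 17alpha-hydroxypregnenolone measured by HPLC-MS/MS after liquid-liquid extraction. Human adrenal H295R cells received 48 h forskolin (10 uM) stimulation before 48 h chemical exposure at 0.1% final DMSO; MTT viability in same wells; bidirectional fit against DMSO.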

Assay [10] can be described thus: CEETOX_H295R_OHPROG: CeeTox H295R High-throughput Steroidogenesis Assay for OH-Progesterone (OHPROG) (AID 2283435; active means hit-call score of the fitted dose curve at least 0.9, where 1 is the maximum; inactive means score below 0.9;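 on AC50: 17alpha-hydroxyprogesterone secreted into medium measured by HPLC-MS/MS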). The following applies: actives raise or lower the signal. The essentials:
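Human adrenocortical H295R cells, passage 10 or lower, were treated with chemical for 48 h after forskolin priming, and hormone output in the medium was quantified by LC-MS/MS.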

The nature of assay [11]: CEETOX_H295R_CORTISOL: CeeTox H295R High-throughput Steroidogenesis Assay for Cortisol (AID 2283438; active means hit-call score of the fitted dose curve at least 0.9, where 1 is the maximum; inactive means score below 0.9;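 further: cortisol secreted into medium quantified by LC-MS/MS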). The following applies: actives raise or lower the signal. The method in brief:
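Steroidogenesis in H295R, per modified OECD 456: 48 h forskolin (10 uM), then 48 h exposure, 0.1% DMSO. Cortisol by extraction and tandem MS; viability by MTT (570/650 nm); cytotoxic chemicals diluted and re-tested.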

Assay [12] is described as follows: CEETOX_H295R_DOC: CeeTox H295R High-throughput Steroidogenesis Assay for DOC (AID 2283439; active means hit-call score of the fitted dose curve at least 0.9, where 1 is the maximum; inactive means score below 0.9). The conditions noted are these: actives raise or lower the signal. The method in brief:
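H295R, fsk 10 uM ×48 h pre, cmpd ×48 h (0.1% DMSO). Media → MTBE extr. → LC-MS/MS, DOC. Bidirectional fit vs DMSO; MTT viability same wells, re-test diluted if <70%.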

Assay [13] can be described thus: CEETOX_H295R_PROG: CeeTox H295R High-throughput Steroidogenesis Assay for Progesterone (PROG) (AID 2283442; active means hit-call score of the fitted dose curve at least 0.9, where 1 is the maximum; inactive means score below 0.9;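 on AC50: human H295R adrenal cells primed with 10 µM forskolin before dosing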). The following applies: actives raise or lower the signal. The essentials:
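H295R adrenal cells prestimulated 48 h with 10 uM forskolin, then exposed 48 h to test chemical in 0.1% DMSO. Progesterone in medium quantified by HPLC-MS/MS after MTBE extraction; viability checked by MTT in same wells.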

Assay [14] can be described thus: CEETOX_H295R_ANDR: CeeTox H295R High-throughput Steroidogenesis Assay for Androstenedione (ANDR) (AID 2283436; active means hit-call score of the fitted dose curve at least 0.9, where 1 is the maximum; inactive means score below 0.9). The conditions noted are these: actives raise or lower the signal. The essentials:
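Medium from 48 h chemical-treated H295R adrenal cells was extracted with MTBE and androstenedione measured by LC-MS/MS. Activity was fit in both directions relative to DMSO. Cytotoxic concentrations were re-tested after dilution until MTT viability reached ≥70%.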

Inconclusive results are not listed. Calls of active or inactive are those of the source. How the source made its calls, unless noted: active means hit-call score of the fitted dose curve at least 0.9, where 1 is the maximum; inconclusive means response in the unintended direction; inactive means score below 0.9.

Chain of Fatty acid synthase (Homo sapiens) (P49327 whole entry, looked up): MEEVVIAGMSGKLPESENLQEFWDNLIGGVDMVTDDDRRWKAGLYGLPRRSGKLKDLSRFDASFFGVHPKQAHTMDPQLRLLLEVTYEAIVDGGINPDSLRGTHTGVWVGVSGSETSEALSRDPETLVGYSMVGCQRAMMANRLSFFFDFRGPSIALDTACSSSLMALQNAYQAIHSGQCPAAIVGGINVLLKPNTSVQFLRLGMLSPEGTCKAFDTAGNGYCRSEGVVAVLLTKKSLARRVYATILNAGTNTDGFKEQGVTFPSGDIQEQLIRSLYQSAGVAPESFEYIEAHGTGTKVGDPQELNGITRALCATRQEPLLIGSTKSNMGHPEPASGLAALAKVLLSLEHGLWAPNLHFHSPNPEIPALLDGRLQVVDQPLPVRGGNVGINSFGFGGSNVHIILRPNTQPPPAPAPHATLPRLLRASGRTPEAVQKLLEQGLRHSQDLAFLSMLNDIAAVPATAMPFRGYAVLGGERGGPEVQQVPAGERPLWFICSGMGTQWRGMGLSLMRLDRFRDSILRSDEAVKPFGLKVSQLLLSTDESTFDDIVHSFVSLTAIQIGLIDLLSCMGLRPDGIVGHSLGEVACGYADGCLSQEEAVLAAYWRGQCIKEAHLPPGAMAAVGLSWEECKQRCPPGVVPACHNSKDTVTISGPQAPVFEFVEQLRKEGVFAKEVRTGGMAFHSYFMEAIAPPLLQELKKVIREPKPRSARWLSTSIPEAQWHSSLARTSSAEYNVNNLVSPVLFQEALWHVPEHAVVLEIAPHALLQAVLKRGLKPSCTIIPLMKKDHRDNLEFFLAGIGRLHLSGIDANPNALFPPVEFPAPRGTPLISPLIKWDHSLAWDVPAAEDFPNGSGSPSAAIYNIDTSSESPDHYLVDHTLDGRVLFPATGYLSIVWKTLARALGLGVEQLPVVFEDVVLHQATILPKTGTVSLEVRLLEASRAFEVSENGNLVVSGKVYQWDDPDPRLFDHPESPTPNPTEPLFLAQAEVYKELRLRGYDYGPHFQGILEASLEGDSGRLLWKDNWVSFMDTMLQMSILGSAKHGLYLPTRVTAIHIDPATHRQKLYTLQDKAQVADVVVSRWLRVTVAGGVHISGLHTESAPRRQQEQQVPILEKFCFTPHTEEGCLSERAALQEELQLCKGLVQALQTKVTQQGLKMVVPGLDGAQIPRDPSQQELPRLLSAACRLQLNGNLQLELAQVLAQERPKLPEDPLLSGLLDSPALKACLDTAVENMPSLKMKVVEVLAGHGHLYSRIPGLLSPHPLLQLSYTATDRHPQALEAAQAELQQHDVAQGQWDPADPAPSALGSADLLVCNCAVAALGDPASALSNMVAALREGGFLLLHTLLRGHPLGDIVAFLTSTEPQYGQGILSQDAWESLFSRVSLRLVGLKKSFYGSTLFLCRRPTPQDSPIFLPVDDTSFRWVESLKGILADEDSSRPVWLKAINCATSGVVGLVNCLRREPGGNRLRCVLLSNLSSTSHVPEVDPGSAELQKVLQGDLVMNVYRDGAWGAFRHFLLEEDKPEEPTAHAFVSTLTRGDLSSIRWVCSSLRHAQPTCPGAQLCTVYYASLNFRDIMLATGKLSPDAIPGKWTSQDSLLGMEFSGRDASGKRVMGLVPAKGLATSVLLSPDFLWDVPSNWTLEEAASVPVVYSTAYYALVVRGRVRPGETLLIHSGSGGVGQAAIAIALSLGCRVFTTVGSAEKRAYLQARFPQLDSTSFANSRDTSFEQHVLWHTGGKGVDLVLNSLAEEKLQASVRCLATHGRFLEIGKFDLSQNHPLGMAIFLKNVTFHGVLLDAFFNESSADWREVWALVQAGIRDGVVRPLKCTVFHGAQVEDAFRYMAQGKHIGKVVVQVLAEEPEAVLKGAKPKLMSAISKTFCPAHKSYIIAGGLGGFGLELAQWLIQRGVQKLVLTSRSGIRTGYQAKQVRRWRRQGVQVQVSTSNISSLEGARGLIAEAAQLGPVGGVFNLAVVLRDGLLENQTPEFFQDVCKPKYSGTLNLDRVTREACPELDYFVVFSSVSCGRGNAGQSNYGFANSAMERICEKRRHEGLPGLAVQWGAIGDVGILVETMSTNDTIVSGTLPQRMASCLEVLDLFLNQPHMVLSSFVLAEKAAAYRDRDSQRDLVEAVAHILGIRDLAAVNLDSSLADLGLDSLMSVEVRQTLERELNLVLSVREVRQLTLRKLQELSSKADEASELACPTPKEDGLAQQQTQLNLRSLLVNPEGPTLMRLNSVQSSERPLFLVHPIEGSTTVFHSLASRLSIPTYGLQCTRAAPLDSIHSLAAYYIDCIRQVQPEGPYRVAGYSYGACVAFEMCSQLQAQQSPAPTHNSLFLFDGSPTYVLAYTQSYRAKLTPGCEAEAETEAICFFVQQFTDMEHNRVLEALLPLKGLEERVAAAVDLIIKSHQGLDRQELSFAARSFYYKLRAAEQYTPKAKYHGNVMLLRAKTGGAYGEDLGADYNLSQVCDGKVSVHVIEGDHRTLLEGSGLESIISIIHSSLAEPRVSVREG
Chain of Retinoic acid receptor RXR-alpha (Homo sapiens) (P19793 whole entry, looked up, the tested form may be a part): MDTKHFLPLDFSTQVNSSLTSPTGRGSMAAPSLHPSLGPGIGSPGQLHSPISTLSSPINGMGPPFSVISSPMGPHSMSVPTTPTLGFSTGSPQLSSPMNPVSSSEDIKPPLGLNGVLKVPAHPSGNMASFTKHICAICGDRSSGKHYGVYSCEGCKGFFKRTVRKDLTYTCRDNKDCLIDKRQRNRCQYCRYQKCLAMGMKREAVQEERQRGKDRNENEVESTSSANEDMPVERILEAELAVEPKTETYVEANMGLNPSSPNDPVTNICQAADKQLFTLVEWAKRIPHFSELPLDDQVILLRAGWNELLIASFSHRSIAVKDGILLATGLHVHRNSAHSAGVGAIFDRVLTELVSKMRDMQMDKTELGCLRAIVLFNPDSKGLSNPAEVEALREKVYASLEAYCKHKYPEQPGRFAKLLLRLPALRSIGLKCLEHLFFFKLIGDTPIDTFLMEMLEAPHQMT
Chain of Peroxisome proliferator-activated receptor gamma (Homo sapiens) (P37231 whole entry, looked up, the tested form may be a part): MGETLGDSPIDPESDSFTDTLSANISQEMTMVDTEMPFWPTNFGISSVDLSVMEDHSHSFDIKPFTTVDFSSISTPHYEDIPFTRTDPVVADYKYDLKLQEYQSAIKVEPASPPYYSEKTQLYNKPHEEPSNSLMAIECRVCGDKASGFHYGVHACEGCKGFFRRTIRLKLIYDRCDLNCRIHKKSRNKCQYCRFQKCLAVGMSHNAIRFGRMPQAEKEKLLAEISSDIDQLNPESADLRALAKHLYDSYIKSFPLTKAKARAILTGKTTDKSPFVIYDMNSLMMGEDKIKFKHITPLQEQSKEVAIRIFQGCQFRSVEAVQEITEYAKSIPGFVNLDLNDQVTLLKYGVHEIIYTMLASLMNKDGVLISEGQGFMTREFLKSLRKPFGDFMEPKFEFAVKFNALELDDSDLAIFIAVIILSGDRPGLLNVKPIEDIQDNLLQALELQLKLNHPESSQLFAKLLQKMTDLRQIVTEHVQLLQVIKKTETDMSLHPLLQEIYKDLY

In the case of `CO[C@@H]1COCC[C@@H]1N[C@@H]1CC[C@@](C(=O)N2CCc3ncc(C(F)(F)F)cc3C2)(C(C)C)C1`, the compound was classed as inactive in [1], in [2], in assay [3], in assay [4], in assay [5] and in assay [6].
With `CCCC(=O)O`, the call in assay [1], in [7], in assay [2], in assay [3], in assay [4] and in assay [5] was inactive. Further, the call in assay [6] was inactive.
For the compound `CC(C)(O)c1ccc(CNC(=O)c2cccnc2Oc2ccc(F)cc2)cc1`, the result in [8], in [9], in assay [10], in assay [12], in assay [13] and in assay [4] was inactive. Besides, the result in assay [5] and in assay [6] was inactive. The AC50 in assay [11] is 64.9 µM (active).
As to `Cc1occc(=O)c1O`, the compound was classed as inactive in assay [7], in assay [2], in assay [3], in [4], in [5] and in assay [6].
Consider `O=C1OC(c2ccc(O)cc2)(c2ccc(O)cc2)c2ccccc21`, for which the call in assay [1], in assay [7], in [2], in assay [3], in assay [9] and in assay [14] was inactive. Moreover, the result in assay [4] and in assay [6] was inactive. For the same compound, the AC50 is 1.77 µM (active) in assay [10], 2.39 µM (active) in assay [13] and 89.6 µM (active) in assay [5].
In the case of `CCCC[C@H]1CN(CC2CCOCC2)C(=O)OC12CCN(C1(C)CCN(C(=O)c3c(C)ncnc3C)CC1)CC2`, the outcome in assay [7], in assay [2], in assay [3], in assay [4], in [5] and in assay [6] was inactive.
Take `NCCOCCOCCN`: the result in [1], in assay [7], in [2], in assay [3], in assay [4] and in [5] was inactive. Further, in assay [6], the call was inactive.
As for `CCOCCOCCO`, the outcome in [1], in assay [7], in [2], in assay [3], in assay [4] and in assay [5] was inactive. Also, in [6], the compound was called inactive.
`O=C1NC(=O)C(c2ccccc2)(c2ccccc2)N1`: the call in assay [1], in [7], in [2], in assay [3], in [8] and in assay [9] was inactive. The outcome in [12], in [13], in [4], in assay [5] and in assay [6] was inactive. The AC50 in assay [11] is 26.6 µM (active).
`CCN(CC)CCOc1ccc(C(=C(Cl)c2ccccc2)c2ccccc2)cc1`: the AC50 is 9.55 µM (active) in assay [1]; 0.104 µM (active) in assay [8]; 0.0411 µM (active) in [9]; 0.147 µM (active) in [10]; 0.222 µM (active) in [14]; 0.0456 µM (active) in [12]. Besides, the AC50 in assay [13] was 0.0347 µM (active). Further, the result in assay [2], in assay [3], in [11], in assay [4], in [5] and in assay [6] was inactive.
In the case of `N[C@@H](Cc1c[nH]c2ccccc12)C(=O)O`, the outcome in assay [1], in assay [7], in assay [2], in assay [3], in assay [4] and in assay [5] was inactive. Besides, in assay [6], the compound was called inactive.
`NC=O`: the call in assay [2], in [3], in [4], in [5] and in [6] was inactive.
